Sfp PPTase inh = qHTS Assay for Inhibitors of Bacillus subtilis Sfp phosphopantetheinyl transferase (PPTase). Biochemical Sfp PPTase activity, qHTS. hit rate 3.5% among 310,000. AID 1490, 2009. Potency, µM, without a hit: largest response in the series, negative = inhibition, usual class: inhibitors;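 further: the enzyme is Sfp with the accession as filed and its product quenches rhodamine fluorescence; 0% = enzyme reaction without inhibitor and -100% = no enzyme wells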
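Buffer: 50 mM Hepes-Na pH 7.6, 10 mM MgCl2, 0.01% Nonidet P-40, 0.01% BSA. Enzyme 15 nM, pre-exposed to compound 15 min; substrates then added and fluorescence change tracked over 30 min.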
L3MBTL1 inh = qHTS Assay for the Inhibitors of L3MBTL1; AlphaScreen L3MBTL1–H3K9me1 peptide binding; Potency, µM (highest dose often 57.1 µM), for the others: top-dose activity, negative = inhibition, most hits filed as inhibitors; hit rate 0.66% among 230,000; AID 485360, 2010; further: on the % scale 0 is the no-effect control and ±100 the full control effect; nearly all actives have a fitted effect of over 60% in size
Target sequence (Q9Y468 whole entry, looked up): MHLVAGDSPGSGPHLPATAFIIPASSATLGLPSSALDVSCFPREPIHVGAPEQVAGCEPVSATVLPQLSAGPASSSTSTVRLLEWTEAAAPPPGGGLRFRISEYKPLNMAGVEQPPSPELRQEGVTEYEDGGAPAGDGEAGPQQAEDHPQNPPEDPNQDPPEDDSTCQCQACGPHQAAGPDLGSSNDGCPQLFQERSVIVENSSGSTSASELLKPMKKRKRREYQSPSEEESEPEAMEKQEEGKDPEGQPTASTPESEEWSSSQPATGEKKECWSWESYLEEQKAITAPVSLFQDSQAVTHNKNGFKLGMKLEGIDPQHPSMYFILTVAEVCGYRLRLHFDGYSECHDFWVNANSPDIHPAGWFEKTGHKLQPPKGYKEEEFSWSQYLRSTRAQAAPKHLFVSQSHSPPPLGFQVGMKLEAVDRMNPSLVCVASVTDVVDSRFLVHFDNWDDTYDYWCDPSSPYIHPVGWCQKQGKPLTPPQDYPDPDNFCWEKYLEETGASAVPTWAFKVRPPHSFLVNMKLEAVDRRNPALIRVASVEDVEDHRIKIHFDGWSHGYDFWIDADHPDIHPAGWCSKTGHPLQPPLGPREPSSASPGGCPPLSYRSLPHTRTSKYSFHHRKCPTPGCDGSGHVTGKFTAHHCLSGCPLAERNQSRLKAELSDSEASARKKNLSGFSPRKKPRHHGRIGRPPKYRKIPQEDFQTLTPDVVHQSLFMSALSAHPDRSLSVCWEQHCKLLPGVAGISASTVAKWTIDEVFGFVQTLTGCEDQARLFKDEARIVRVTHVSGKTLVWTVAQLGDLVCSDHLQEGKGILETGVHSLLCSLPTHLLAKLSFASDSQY
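AlphaScreen proximity signal between nickel-chelate acceptor and streptavidin donor beads (final 10 ug/mL) reports binding of 50 nM L3MBTL1 to 75 nM biotin-H3 K9me1 peptide; complex incubated with compounds 30 min at room temperature; cefsulodin titration as control.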
G9a block = qHTS Assay for Inhibitors of Histone Lysine Methyltransferase G9a; Potency, µM (titrated, usually from 102 µM), inactives show at the highest dose activity, negative = inhibition, actives largely listed as inhibitors; AID 504332, 2011; G9a H3K9 monomethylation, AlphaScreen, 2 h; hit rate 8.8% among 350,000; further: on the % scale 0 is the no-effect control and ±100 the full control effect; nearly all actives have a fitted effect of over 75% in size
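Chemiluminescent proximity detection of H3K9 monomethylation, read after 10 min bead incubation in the dark. Reaction: 20 nM G9a, 500 nM biotin-H3K9 peptide, 20 uM SAM cofactor, 2 h, room temperature, following 15 min enzyme-compound preincubation.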
HP1b binding inh = HTS for Inhibitors of HP1-beta Chromodomain Interactions with Methylated Histone Tails; AlphaScreen HP1-beta / biotin-H3K9me3 peptide binding; Potency, µM (top dose mostly 114 µM), without a hit: at the top dose activity change, negative = inhibition, hits mostly inhibitors; hit rate 0.56% among 390,000; AID 540317, 2011; further: nearly all actives have a fitted effect of over 70% in size
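AlphaScreen: HP1-beta (50 nM) preformed 30 min with biotin-H3(1-18)K9me3 peptide (50 nM) in PBS pH 7.4, 0.01% Tween-20. Compound added for 30 min at RT, then streptavidin donor/nickel chelate acceptor beads (10 ug/mL) for 30 min.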
BAZ2B block = qHTS Assay for Inhibitors of BAZ2B; AID 504333, 2011; Bromodomain adjacent to zinc finger domain protein 2B (Homo sapiens), Q9UIF8; hit rate 4.4% among 360,000; AlphaScreen BAZ2B-H3K14Ac peptide displacement; Potency, µM (titrated, usually from 114 µM), without a hit: at the top dose activity change, negative = inhibition, usual class: inhibitors; further: on the % scale 0 is the no-effect control and ±100 the full control effect; nearly all actives have a fitted effect of over 60% in size
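Multi-concentration screen (max 110 uM) measuring displacement of acetylated histone H3 peptide from BAZ2B by AlphaScreen, using 50 nM protein, 50 nM peptide and 10 ug/mL streptavidin donor plus Ni-chelate acceptor beads.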
JMJD2A Tudor inh = qHTS Assay for Inhibitors of JMJD2A-Tudor Domain. Lysine-specific demethylase 4A (Homo sapiens), O75164. AlphaScreen JMJD2A-Tudor / H3K4me3 peptide binding. Potency, µM (doses to about 114 µM), without a hit: at the highest dose activity change, negative = inhibition, hits mostly inhibitors. hit rate 4.4% among 390,000. AID 504339, 2011; further: on the % scale 0 is the no-effect control and ±100 the full control effect; nearly all actives have a fitted effect of over 50% in size
* marks the source's active call; other numbers are inactive results; u = inconclusive; x = no result given; ! = not active in a repeat; [ ] = dose if it differs, or a comment. Hits are enriched below; roughly 12% of the tested compounds scored in any of these assays. The call rests on the fitted dose curve; in most records, active means well fitted curve in the direction sought with a large enough effect; inconclusive means small, poorly fitted or top-dose-only effect, or another doubt; inactive means no such curve, though single readings can be large; an effect the other way counts as inactive or inconclusive. Potency means the concentration at half of the fitted maximal effect.

SMILES | Sfp PPTase inh | L3MBTL1 inh | G9a block | HP1b binding inh | BAZ2B block | JMJD2A Tudor inh
Cc1cccc(NC(=O)CNC(=O)CN2C(=O)NC(C)(CCC(C)C)C2=O)c1C (stereo unspecified) | x | x | x | 51% | x | 2%
COCCNc1nnc(SCC(=O)NNC(=O)c2ccc([N+](=O)[O-])cc2)s1 | x | 10% | 35µM* | 35% | 9% | -4%
N=C1S/C(=C\c2ccco2)C(=O)N1c1nccs1 | u | u | 35µM* | 13% | u | -32%
Clc1cccc(-c2nc(-c3ccccn3)no2)c1 | 4% | 5% | 1%[59 µM] | 5% | -3% | 3%[11.4 µM]
Cc1ccc(-c2nc(N)s[n+]2-c2ccccc2)cc1 | u | 22% | 5µM* | u | 51% | 28µM*
CCS(=O)(=O)c1nc(S(=O)(=O)c2ccc(Cl)cc2)c(N2CCc3ccccc3C2)s1 | 10% | -2% | 8.9µM* | 36% | -9% | -15%
C=CCNC(=S)/C(=C(/[O-])c1ccc([N+](=O)[O-])cc1)[n+]1ccccc1 | 4% | -27% | 45µM* | 7% | 4% | -11%[11.4 µM]
Cc1csc2nc(CCNS(=O)(=O)c3ccccc3)cn12 | x | x | 16%[59 µM] | 30%[57 µM] | 0% | 6%
O=C(NCc1ccco1)c1cnn2c(C(F)(F)F)cc(-c3cccs3)nc12 | 32µM* | 3% | -4%[59 µM] | 16% | x | -6%
COc1cccc(NC(=O)C(c2ccccc2)N2CCN(CC(=O)N3CCOCC3)CC2)c1 (stereo unspecified) | x | -8% | -4%[12.7 µM] | 43% | -5% | -10%
O=C(CCn1c(=O)oc2ccccc21)Nc1ccc(N2CCOCC2)cc1 | 10% | x | 21%[59 µM] | 0% | 4% | -12%
O=C(O)c1cccc(NC(=O)c2cccc(S(=O)(=O)Nc3cccc(C(=O)O)c3)c2)c1 | x | x | u | 24% | 3% | -20%
CCOc1cccc(NC(=O)Cc2cccs2)c1 | 15% | 8% | -3% | 51% | 10% | -5%
CC1CC(C)CN(C(=O)C(C)N(C)CC(=O)Nc2ccc(F)cc2)C1 (stereo unspecified) | x | 3% | 11%[12.7 µM] | 26% | 8% | 0%
COc1cc(C(=O)NS(=O)(=O)c2ccccc2C)ccc1Cc1cn(C)c2ccc(NC(=O)OC3CCCC3)cc12 | -14% | x | u | x | 50µM* | x
CC(=O)C1=C(O)C(=O)N(c2ccc(Br)cc2)C1c1cccc(F)c1 (stereo unspecified) | 13% | 3% | 45µM* | 11% | -34% | -23%
Cc1cc(C)cc(NC(=S)/C(=C(\[O-])c2ccc(Cl)s2)[n+]2cccc(C)c2)c1 | -20% | u | 45µM* | u | 40µM* | 50µM*
COc1cc2c(cc1OC)C1=C(C#N)CN(C3CCCCC3)CN1CC2 | -13% | -1% | 45µM* | 14% | u | u
COCCCNCC(=O)c1c(N)n(Cc2ccccc2)c(=O)n(C)c1=O | 5% | 2% | u | -16% | u | 79µM*
Cc1ccc(C(=O)Nc2ccccn2)cc1S(=O)(=O)N1CCOCC1 | x | 3% | -5% | 32% | 10% | -8%
O=C(CCCl)N1CCN(c2nc(-c3ccccc3)cs2)CC1 | -10% | -1% | u | 2% | -33% | -21%
O=C(O)c1ccccc1-c1c2ccc(=O)cc-2oc2cc(O)ccc12 | 1% | x | -47%[59 µM] | x | x | x
O=C(NCc1nc2ccccc2[nH]1)c1ccc(Cl)c(S(=O)(=O)N2CCCC2)c1 | 19% | -19% | 35µM* | 18% | -21% | -29%
COC(=O)c1c(NC(=O)COc2ccc(Cl)cc2)sc2c1CC(C)(C)NC2(C)C | 56µM* | x | x | 2% | u | u
Nc1nnc(/C=C/c2ccccc2Cl)s1 | -24% | 2% | 50µM* | 6% | 2% | 2%
SMILES | Sfp PPTase inh | L3MBTL1 inh | G9a block | HP1b binding inh | BAZ2B block | JMJD2A Tudor inh
Cc1ccc(OCC(=O)Nc2ccc3oc(=O)ccc3c2)cc1 | -8% | x | -2% | 30% | 10% | -14%
Cc1ccc(-n2c(O)c(C=Nc3ccccc3-c3n[nH]c(=S)[nH]c3=O)c3ccccc3c2=O)c(C)c1 | 1% | -11% | u | u | 40µM* | 45µM*
COc1ccc(NC(=O)c2ccco2)cc1NC(=O)c1cccc(C)c1OC | x | x | 0%[59 µM] | -9% | u | 20µM*
COc1ccc(C(=O)COC(=O)C2CC3CCCC(C2)C3=O)cc1Br (stereo unspecified) | x | -4% | 12%[0.501 µM] | 38% | -4% | -5%
CCOc1cc(S(=O)(=O)NCCc2c(C)[nH]c3ccc(C)cc23)ccc1Br | x | x | u | -3% | u | u
O=C(O)c1[nH]c2ccccc2c1C=NCc1ccccc1Cl | 15% | -12% | 56µM* | 29% | -13% | -12%
CC(C)(C)c1cc[n+](/C(C(=S)NC2CC2)=C(/[O-])c2ccc(Cl)s2)cc1 | 56µM* | x | 10µM* | -18% | 0% | -32%
COc1cccc(CCNC(=O)c2c(O)nc3c(C)cccn3c2=O)c1 | x | x | 49%[59 µM] | 95% | 17% | -9%
CCOC(=O)[C@H](CCc1ccccc1)N[C@@H](C)C(=O)N1CCC[C@H]1C(=O)O | -8% | 8% | -15% | 23% | -6% | 50µM*!
O=C(COc1ccc(S(=O)(=O)N2CCc3ccccc32)cc1Cl)NCc1ccccn1 | -25% | 23%[11.4 µM] | 14µM* | -1% | 79µM* | 45µM*
NC(=O)CN(C/C=C/c1ccccc1)C/C=C/c1ccccc1 | -30% | -4% | x | u | u | 20µM*
CCOC(=O)c1nc(NCCc2ccccc2)sc1C | -9% | -1% | 3% | 25% | x | -25%
O=c1c2c([nH]c3ccccc13)C(=C1CCCC1)CC2 | -6% | u | 35µM* | 24% | u | -23%
c1ccc(SCCc2ccncc2)cc1 | 2% | 8% | -20%[12.7 µM] | 55% | 1%[57.1 µM] | -10%
CCC(CC)C(=O)Nc1nnc(SCc2cc(=O)n3cccc(C)c3n2)s1 | x | x | 22%[59 µM] | 15%[57 µM] | 5% | -9%
COc1ccc(C)cc1NC(=O)CNC(=O)[C@@H]1Cc2ccccc2CN1 | -3% | x | 45µM* | 29% | -6%[57.1 µM] | -12%
O=C(COC(=O)c1ccccc1O)Nc1ccc(N2CCOCC2)cc1 | x | 5% | u | 39% | 12% | -3%
